Results taken from article PMC5540273 (PLoS ONE, 2017).

Assays:
Details in all cases: concentration: 1 μM,replicates: in singlicate; n = 1
AAK1 = system: AAK1
ABL1-nonphosphorylated = system: ABL1-nonphosphorylated
ABL1-phosphorylated = system: ABL1-phosphorylated
ABL2 = system: ABL2
ACVR1B = system: ACVR1B
ACVR1 = system: ACVR1
ACVR2A = system: ACVR2A
ACVR2B = system: ACVR2B
ACVRL1 = system: ACVRL1
ADCK3 = system: T1, ADCK3
T1 construct: gene CABC1

ADCK4 = system: ADCK4
AKT1 = system: AKT1
AKT2 = system: AKT2
AKT3 = system: AKT3
ALK = system: ALK
AMPK-alpha1 = system: T2, AMPK-alpha1
T2 construct: gene PRKAA1

AMPK-alpha2 = system: T3, AMPK-alpha2
T3 construct: gene PRKAA2

ANKK1 = system: ANKK1
ARK5 = system: T4, ARK5
T4 construct: gene NUAK1

ASK1 = system: T5, ASK1
T5 construct: gene MAP3K5
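Further: KINOMEscan kinase panel screen.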

Row | Structure (SMILES) | %Inh (AAK1) [%] | %Inh (ABL1-nonphosphorylated) [%] | %Inh (ABL1-phosphorylated) [%] | %Inh (ABL2) [%] | %Inh (ACVR1B) [%] | %Inh (ACVR1) [%] | %Inh (ACVR2A) [%] | %Inh (ACVR2B) [%] | %Inh (ACVRL1) [%] | %Inh (ADCK3) [%] | %Inh (ADCK4) [%] | %Inh (AKT1) [%] | %Inh (AKT2) [%] | %Inh (AKT3) [%] | %Inh (ALK) [%] | %Inh (AMPK-alpha1) [%] | %Inh (AMPK-alpha2) [%] | %Inh (ANKK1) [%] | %Inh (ARK5) [%] | %Inh (ASK1) [%]
1 | Cc1ccc(Nc2ccnc(Nc3ccc4c(c3)CS(=O)(=O)C4)n2)cc1O.Cl [GW579362] | 80 | 99.3 | 99.8 | 99.3 | 84 | 99.5 | 72 | 95.6 | 85 | 8 | 100 | 0 | 0 | 0 | 51 | 10 | 17 | 44 | 25 | 0
2 | COC(=O)c1cccc(NC(=O)NC2CCN(c3ccnc(NCc4ccc(F)cc4)n3)CC2)c1 [GSK1379860] | 0 | 0 | 0 | 14 | 0 | 0 | 0 | 23 | 0 | 5 | 18 | 0 | 0 | 0 | 30 | 0 | 0 | 0 | 10 | 0
3 | CCn1c(-c2nonc2N)nc2cncc(Br)c21 [SB-738004] | 67 | 0 | 0 | 0 | 30 | 0 | 0 | 9 | 0 | 25 | 23 | 0 | 13 | 0 | 31 | 18 | 0 | 1 | 0 | 13
4 | O=C(Nc1cccc(C(F)(F)F)c1)c1cccc(Oc2ccc3nccn3n2)c1 | 0 | 98.5 | 17 | 76 | 0 | 0 | 24 | 8 | 0 | 14 | 0 | 0 | 17 | 1 | 0 | 8 | 84 | 0 | 0 | 5
5 | O=c1[nH]cc(-c2ccc(O)cc2)c2sc(-c3ccncc3)cc12 [GSK1033723] | 26 | 0 | 0 | 0 | 0 | 0 | 0 | 0 | 0 | 34 | 16 | 0 | 16 | 97.2 | 0 | 0 | 13 | 10 | 13 | 0
6 | COc1cc2ncn(-c3cc(OCC4CCCCC4)c(C(N)=O)s3)c2cc1OC [GSK204559] | 55 | 0 | 0 | 14 | 0 | 5 | 18 | 32 | 0 | 11 | 11 | 0 | 0 | 0 | 22 | 0 | 27 | 14 | 0 | 14
7 | c1ccc(Oc2ccc(Nc3ccnc4ccc(-c5ccccn5)cc34)cc2)cc1 [GW407034] | 13 | 0 | 0 | 17 | 0 | 5 | 6 | 13 | 0 | 12 | 19 | 0 | 17 | 0 | 28 | 10 | 0 | 0 | 26 | 4
8 | CC(C(=O)NC1CCN(c2ccnc(Nc3ccc(F)cc3)n2)C1)c1ccc(Cl)cc1 (stereo not drawn) [GSK1379713] | 14 | 0 | 0 | 9 | 0 | 0 | 0 | 0 | 0 | 0 | 13 | 0 | 0 | 0 | 5 | 10 | 0 | 4 | 0 | 0
9 | COC(=O)c1cccc(NC(=O)NC2CCN(c3ccnc(Nc4cc(OC)c(OC)c(OC)c4)n3)C2)c1 (stereo not drawn) [GSK1379767] | 68 | 0 | 0 | 1 | 0 | 33 | 35 | 6 | 0 | 21 | 60 | 0 | 0 | 0 | 50 | 16 | 9 | 20 | 10 | 0
10 | N#Cc1cccc(C(=O)NC2CCN(c3ccnc(Nc4ccc(F)cc4)n3)C2)c1 (stereo not drawn) [GSK1379708] | 0 | 0 | 0 | 4 | 0 | 31 | 0 | 0 | 0 | 0 | 20 | 0 | 0 | 0 | 26 | 16 | 0 | 0 | 0 | 0
11 | CS(=O)(=O)Nc1ccc(-c2ccnc3[nH]ccc23)cc1 [GSK993273] | 79 | 0 | 1 | 16 | 0 | 3 | 0 | 0 | 0 | 12 | 22 | 0 | 21 | 0 | 18 | 94.4 | 0 | 27 | 0 | 44
12 | CN(c1ccc2c(c1)nc(NCc1ccc(F)cc1)n2C)c1ccnc(Nc2ccc(CS(C)(=O)=O)cc2)n1.Cl [GW813244] | 30 | 97.2 | 79 | 75 | 3 | 17 | 0 | 0 | 0 | 0 | 21 | 8 | 0 | 1 | 0 | 11 | 5 | 0 | 4 | 37
13 | CN1CCN(CCNc2nc3cc(Oc4ccc(NC(=O)Nc5cc(C(F)(F)F)ccc5F)cc4)ccc3[nH]2)CC1.Cl.Cl [GW768504] | 0 | 51 | 23 | 0 | 0 | 0 | 0 | 0 | 0 | 0 | 22 | 4 | 0 | 0 | 0 | 9 | 11 | 0 | 29 | 0
14 | C[C@@H](Oc1cc(-n2cnc3cc(-c4ccncc4)ccc32)sc1C(N)=O)c1ccccc1Cl [GSK479719] | 61 | 0 | 25 | 22 | 0 | 10 | 0 | 0 | 0 | 12 | 9 | 0 | 6 | 0 | 31 | 5 | 17 | 0 | 75 | 4
15 | Cc1nnc(-c2ccc3occ(-c4ccc(S(C)=O)cc4)c3n2)o1 (stereo not drawn) | 0 | 43 | 30 | 16 | 0 | 0 | 0 | 0 | 0 | 2 | 0 | 0 | 17 | 0 | 0 | 0 | 0 | 0 | 10 | 0
16 | CC(=O)Nc1ccc(-c2cc3ncnc(SCC(=O)O)c3s2)cc1 | 44 | 15 | 3 | 8 | 2 | 0 | 4 | 30 | 27 | 0 | 0 | 0 | 28 | 16 | 7 | 2 | 0 | 22 | 0 | 0
17 | CCN1CCN(CCCC(=O)Nc2n[nH]c3nc(-c4ccc(O)cc4)c(Br)cc23)CC1 [SB-731579] | 0 | 64 | 31 | 100 | 0 | 78 | 0 | 2 | 63 | 0 | 16 | 0 | 0 | 0 | 0 | 0 | 0 | 0 | 5 | 0
18 | O=C(NCC1CC1)c1ccc(-c2cc(C(=O)NC3CC3)ccc2F)cc1 [GW810445] | 0 | 0 | 10 | 3 | 0 | 0 | 0 | 6 | 0 | 0 | 23 | 24 | 0 | 0 | 10 | 0 | 0 | 0 | 0 | 19
19 | CN1CCN(CCCNc2nccc(-c3c(-c4ccc(F)cc4)nn4cc(C(N)=O)ccc34)n2)CC1 [GW622475] | 33 | 10 | 0 | 17 | 94.9 | 90.6 | 19 | 45 | 77 | 96.7 | 100 | 0 | 12 | 0 | 26 | 18 | 11 | 29 | 19 | 0
20 | CNC(=O)c1ccccc1Nc1nc(Nc2cccc(CS(C)(=O)=O)c2)ncc1C.O=CO [GSK1520489] | 85 | 99.9 | 99.9 | 99.4 | 71 | 76 | 7 | 54 | 2 | 0 | 33 | 0 | 0 | 0 | 95.1 | 96.4 | 97.9 | 39 | 99.1 | 0
21 | COc1ccc(Nc2nccc(N3CCC(NC(=O)c4cccc(C#N)c4)C3)n2)cc1 (stereo not drawn) [GSK1379730] | 0 | 0 | 0 | 9 | 4 | 24 | 0 | 0 | 0 | 0 | 9 | 0 | 0 | 0 | 28 | 0 | 0 | 0 | 0 | 0
